Results reported in ChEMBL document CHEMBL3988442, “University of Dundee, Small-Polar-MMV Screening Library” (2021).

Legend:
[1] = biological target: T1, Aspartate--tRNA(Asp/Asn) ligase (Mycobacterium tuberculosis (strain ATCC 25618 / H37Rv)) (UniProt P9WFW3); test: Assay for Asp RNA synthetase-1 from Mycobacterium tuberculosis; type: functional; set-up: scale not given: direction of the effect not stated beside the values; settings: 30 µM; note: in the data most compounds retested in dose-response had high values
T1 sequence (whole entry): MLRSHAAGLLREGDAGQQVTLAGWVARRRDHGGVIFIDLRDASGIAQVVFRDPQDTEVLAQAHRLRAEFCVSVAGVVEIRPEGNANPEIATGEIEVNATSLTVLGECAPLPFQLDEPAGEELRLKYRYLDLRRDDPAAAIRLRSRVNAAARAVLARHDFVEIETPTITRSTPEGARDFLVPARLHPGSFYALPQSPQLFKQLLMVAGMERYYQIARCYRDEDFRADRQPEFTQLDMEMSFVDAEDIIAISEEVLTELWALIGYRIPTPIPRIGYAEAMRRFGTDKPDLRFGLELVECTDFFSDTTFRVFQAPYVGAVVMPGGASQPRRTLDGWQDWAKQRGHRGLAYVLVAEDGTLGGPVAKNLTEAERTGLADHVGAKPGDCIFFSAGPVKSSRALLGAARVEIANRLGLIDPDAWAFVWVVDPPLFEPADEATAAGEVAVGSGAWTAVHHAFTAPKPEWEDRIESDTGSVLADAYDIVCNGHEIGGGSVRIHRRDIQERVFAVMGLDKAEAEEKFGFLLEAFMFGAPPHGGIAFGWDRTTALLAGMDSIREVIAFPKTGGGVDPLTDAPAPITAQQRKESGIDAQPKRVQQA

[2] = biological target: Shiga toxin 2 (Escherichia coli O157:H7) (UniProt P09385+P09386); test: E. coli 0.157:H7 Shiga Toxin SOP - stx2 screening assay; type: functional; set-up: scale not given: direction of the effect not stated beside the values; settings: 30 µM

| SMILES | Percent Effect [1] [%] | Percent Effect [2] [%] |
| --- | --- | --- |
| O=C1CCCCN1Cc1cccc(NC(=O)N2CCSCC2)c1 | -4.71 | -1.06 |
| Cc1cc(NC(=O)N(CC2CCOC2)C2CC2)no1 (configuration not stated) | -10.9 | -2.82 |
| COCCN1CCN(C(=O)c2ccncc2F)Cc2cccnc21 | -0.348 | -48.6 |
| N#Cc1cccnc1NCc1cccnc1N1CCC(C(N)=O)CC1 | 4.47 | -10.3 |
| CC1CCN(C(=O)c2ccn(COc3ccc(F)cc3)n2)CC1 | 9.51 | -44.1 |
| Cc1cnn(CCNCC(=O)NCc2ccccc2)c1 | 1.29 | 10.2 |
| COCCc1noc(CN2CCCC2c2c(C)nn(C)c2C)n1 (configuration not stated) | -7.13 | 10.3 |
| O=C(NCC1CCN(Cc2ccsc2)CC1)NC1CC1 | 4.04 | -10.9 |
| Cc1ccc(N2CCCC(NCc3cccc4c3OCCO4)C2)nn1 (configuration not stated) | 4.13 | 19 |
| Cc1nnc(SCC(=O)N2CCC3(CC2)c2ccccc2CC3O)o1 (configuration not stated) | 4.4 | -18.7 |
| CCNC(=O)c1nnc2ccc(N3CCOCC3)cc2n1 | 0.9 | -20.2 |
| Cc1ncccc1OC1(C(=O)NCCCN2CCOCC2)CCNCC1 | 1.19 | -8.28 |
| CC(C)n1ccc(-c2cc(C(=O)N3CCCC3)c3ccccn23)n1 | 2.64 | -41.4 |
| COc1ncccc1NC(=O)C1CCN(S(C)(=O)=O)CC1 | -1.61 | -91.6 |
| CC(NCc1ccncc1)c1cc(F)ccc1N1CCN(C)CC1 (configuration not stated) | 0.183 | -4.73 |
| Fc1ccccc1Cc1noc(CN2CCCC(CN3CCCC3)C2)n1 (configuration not stated) | -0.254 | 11.5 |
| CN(C)CCN(C)C(=O)c1cnc2c(c1)nc(-c1ccccc1Cl)n2C | 7.01 | 9.89 |
| Cn1ccc(CN2CCC(NC(=O)Cc3ccccc3)CC2)cc1=O | -3.72 | 8 |
| CN(Cc1cn2ccccc2n1)C1CCCN(c2cccnn2)C1 (configuration not stated) | 3.45 | -72.8 |
| COCC1CN(Cc2ccc(C)o2)Cc2ncn(CC3CC3)c21 (configuration not stated) | -3.92 | -13.7 |
| CC1CCCN(CCNC(=O)c2ccn(-c3ccccc3)n2)C1 (configuration not stated) | 5.86 | -20.3 |
| CN(C)C(=O)NCc1cc2n(n1)CCN(C[C@H]1[C@@H]3CNC[C@@H]31)C2 | -4.99 | -21.2 |
| Cn1ccc(C(=O)N2CCN(CCc3ccccc3)CC2)cc1=O | -1.76 | -19.1 |
| Cc1noc(C2CCN(C(=O)c3ccc(N(C)C)nc3)CC2)n1 | -4.17 | -12.5 |

| SMILES | Percent Effect [1] [%] | Percent Effect [2] [%] |
| --- | --- | --- |
| Cc1cc(CN2CCN(CC(O)C(C)(C)C)CC2)no1 (configuration not stated) | -13.9 | 0.649 |
| CNCC(=O)N1CC(c2cc(Nc3ncccn3)nc(C)n2)C1 | -3.19 | -3.14 |
| O=C(CO)N1CCC(c2cncc(-c3cccc(Cl)c3)n2)CC1 | 4.78 | -9.28 |
| O=C(NC1CCC1)[C@@H]1C[C@@H]2CCN(Cc3cccs3)C[C@@H]2O1 | -2.46 | -16.7 |
| Cc1cc(C)n(CC2CN(Cc3nc(-c4ccoc4)no3)CCO2)n1 (configuration not stated) | 5.71 | 28.8 |
| COCCNc1nc(C2CCCC2)nc2c1CCNCC2 | 2.87 | -36.8 |
| COc1cc(C(=O)N(Cc2ccc(F)cc2)C2CC2)cc2c1OCCO2 | 9.07 | -12.1 |
| CC(C)N1CCOCC2(CN(Cc3ccco3)CCO2)C1 (configuration not stated) | 1.82 | 5.04 |
| Cc1nn(C)c(Cl)c1C1CCCN1C(=O)c1ccc2nncn2c1 (configuration not stated) | -1.25 | 2.44 |
| Cc1nc(CN2C(=O)C[C@@H]3[C@@H]2CCN3C(=O)C2CCOCC2)cs1 | -2.3 | -52.6 |
| Cc1nc(CN2CCCC(CCc3c(F)cccc3F)C2)c[nH]1 (configuration not stated) | -1.36 | -14.3 |
| COCCO[C@H]1CCN(C(=O)c2ccno2)[C@H]1Cc1cnn(C)c1 | -3.56 | -13.7 |
| O=C(CCNC(=O)c1ccccc1N1CCOCC1)NC1CCCC1 | -1.94 | -19.9 |
| O=C(NCC(O)CN1CCc2ccccc2C1)Nc1cccnc1 (configuration not stated) | -0.98 | -22.8 |
| COc1cnc(N2CCC(Oc3ccccc3OC)(C(=O)O)CC2)nc1 | -1.16 | -0.671 |
| CN(Cc1ccco1)C(=O)CN1CCCC(Cn2cncn2)C1 (configuration not stated) | -1.04 | -14.6 |
| COCC(c1cccc(C(F)(F)F)c1)N(C)C(=O)c1ccncc1 (configuration not stated) | -1.77 | -15.3 |
| CC(=O)N1[C@H](Cn2cncn2)C[C@@H]2CN(S(C)(=O)=O)CC[C@@H]21 | 2.85 | -36.4 |
| Cc1noc(C)c1CCC(=O)NC(C)c1nnc2n1CCC2 (configuration not stated) | -0.635 | -3.03 |
| Cn1c(CN2CCOC(c3nc(C(C)(C)C)n[nH]3)C2)nnc1C1CC1 (configuration not stated) | -5.04 | -21.1 |
| CCS(=O)(=O)c1ccccc1C(=O)NCc1ccnc(N(C)C)c1 | -3.31 | -44.7 |
| CCNC(=O)N1CCN(C(=O)c2cc(Cl)cc3cccnc23)CC1 | -3.21 | -11.9 |
| NC(=O)C1(Cc2ccccc2-c2ccccc2)CCCN(CC2CC2)C1 (configuration not stated) | 2.13 | -5.72 |
| Cc1nnc([C@@H]2CC[C@@H]3[C@@H](CCN3S(=O)(=O)c3cccnc3)O2)o1 | 7.29 | 8.32 |

| SMILES | Percent Effect [1] [%] | Percent Effect [2] [%] |
| --- | --- | --- |
| FC1(F)CCN(Cc2cccnc2)CC12CCN(c1ccccn1)C2 (configuration not stated) | 1.91 | 4.74 |
| Cc1ccc(CC(=O)N2CC[C@@H]3CN(CCN(C)C)CCO[C@@H]3C2)cc1 | 6.89 | -3.9 |
| CCOCCC(=O)Nc1cccc(Oc2ccccn2)c1 | 5.81 | -31.9 |
| CCc1nc2n(n1)CC(Nc1cc(C)nc3ncnn13)CC2 (configuration not stated) | -4.28 | 2.96 |
| COc1c(C)cnc(CN2CCOC(Cn3nc(C)nc3C)C2)c1C (configuration not stated) | 1.63 | 8.19 |
| COC(=O)c1ccc(N2CCN(CCC(=O)NC(N)=O)C(C)C2)cc1 (configuration not stated) | 3.04 | 25.6 |
| COC(=O)c1sccc1S(=O)(=O)N1CCC(Oc2ncccc2Cl)CC1 | -5.87 | 4.83 |
| CC(C)NC(=O)N1CC[C@@H]2CN(Cc3cccc(Cl)c3)S(=O)(=O)[C@@H]2CC1 | 5.42 | -9.22 |
| COc1ccccc1OCc1cc(C(=O)N2C[C@H](O)[C@@H](N(C)C)C2)n[nH]1 | 0.529 | -9.19 |
| Cc1nc(CN2CCO[C@@H]3CN(C(=O)NC(C)C)CC[C@@H]3C2)cs1 | 3.49 | -4.73 |
| COc1cccc(CN2CCC(c3nccn3C(C)C)CC2)c1 | 1.9 | -26.4 |
| O=C(N[C@@H]1CCNC[C@H]1O)c1ccc(F)c(Cl)c1 | -0.19 | 12.3 |
| Cc1[nH]c(=O)[nH]c(=O)c1CN1CCCC(CCc2c(F)cccc2F)C1 (configuration not stated) | 0.725 | 0.432 |
| COc1ccc(Br)c(C(=O)NCCNc2ccc(C(F)(F)F)cn2)c1 | 7.7 | 23.3 |
| O=C(NCCc1nnc2n1CCC2)NC1(c2cccc(F)c2)CC1 | 3.98 | -25 |
| CCn1cnnc1C1CCN(C(=O)c2ccc(C(=O)OC)s2)CC1 | -7.04 | 7.28 |
| Cc1nn(C)c(C)c1NC(=O)CCn1ncc2c(C)cccc21 | 10.1 | -31.5 |
| COc1ccccc1CNC(=O)N1CCCC(c2nncn2C)C1 (configuration not stated) | -4.33 | 25.8 |
| c1ccc(-c2nc(CN3CCCC3Cn3cncn3)cs2)cc1 (configuration not stated) | 0.143 | 5.25 |
| COCCn1c2c(ccc1=O)CC(NS(C)(=O)=O)CC2 (configuration not stated) | 2.72 | -20.6 |
| Cc1cc(C(=O)N2CCCCC2C)ccc1NCCCO (configuration not stated) | -5.49 | 11.1 |
| Cc1ccc(-c2nc(CN3CCOC(c4ccccc4)C3)cs2)o1 (configuration not stated) | -0.792 | 13 |
| COc1ccc(CN2CCc3ncnc(OC(C)C)c3CC2)cc1 | 8.01 | -9.16 |
